Measurements published in PubChem BioAssay (NCATS).
Records with an inconclusive call do not appear. Calls of active or inactive are those of the source. Calls follow the shape of the dose curve; as a rule, active = well fitted inhibition curve with a large enough effect; inconclusive = small, poorly fitted or top-dose-only effect; inactive = flat fitted curve, though single readings scatter.

Legend:
Test in all cases: qHTS profiling for inhibitors of Plasmodium falciparum proliferation (AID 504749); also: nearly all actives have a fitted effect of over 60% in size
CP269 = details: P. falciparum in erythrocytes, SYBR Green DNA, 72 h; series mostly up to 28.7 µM
Outline: (§1)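 SYBR Green fluorescence (ex 485 nm, em 535 nm) reports parasite DNA after 72 h compound exposure of infected red cells at 0.3% parasitemia, 2.5% hematocrit; signal normalized to 0.29 uM artemisinin and vehicle wells.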

CP286 = details: P. falciparum in erythrocytes, SYBR Green DNA, 72 h; series mostly up to 28.7 µM
Outline: as §1

CP291 = details: P. falciparum in erythrocytes, SYBR Green DNA, 72 h; series mostly up to 28.7 µM
Outline: as §1

CP297 = details: P. falciparum in erythrocytes, SYBR Green DNA, 72 h; series mostly up to 28.7 µM
Outline: as §1

CP305 = details: P. falciparum in erythrocytes, SYBR Green DNA, 72 h; series mostly up to 28.7 µM
Outline: as §1

CP315 = details: P. falciparum in erythrocytes, SYBR Green DNA, 72 h; series mostly up to 28.7 µM
Outline: as §1

CP325 = details: P. falciparum in erythrocytes, SYBR Green DNA, 72 h; series mostly up to 28.7 µM
Outline: as §1

CP329 = details: P. falciparum in erythrocytes, SYBR Green DNA, 72 h; series mostly up to 28.7 µM
Outline: as §1

DFO2036 = details: P. falciparum in erythrocytes, SYBR Green DNA, 72 h; series mostly up to 28.7 µM
Outline: as §1

CP335 = details: P. falciparum in erythrocytes, SYBR Green DNA, 72 h
Outline: as §1
Potency is read from the fitted curve at half-maximal effect.

| SMILES | Potency (CP269) | Potency (CP286) | Potency (CP291) | Potency (CP297) | Potency (CP305) | Potency (CP315) | Potency (CP325) | Potency (CP329) | Potency (DFO2036) | Potency (CP335) |
| --- | --- | --- | --- | --- | --- | --- | --- | --- | --- | --- |
| CCCOc1ccc2nc(NC(=O)OC)sc2c1 | inactive | inactive | inactive | inactive | inactive | inactive | inactive | inactive | inactive |  |
| COC1C(OC(=O)/C=C/C=C/C=C/C=C/C(=O)O)CCC2(CO2)C1C1(C)OC1CC=C(C)C (stereo not drawn) |  |  | 8.49 µM (active) |  |  | 1.69 µM (active) | 7.57 µM (active) | 601 nM (active) |  |  |
| C=CCNC1=C2C[C@@H](C)C[C@H](OC)[C@H](O)[C@@H](C)/C=C(\C)[C@H](OC(N)=O)[C@@H](OC)/C=C\C=C(/C)C(=O)NC(=CC1=O)C2=O | 1.69 µM (active) | 3.55 µM (active) | 4.26 µM (active) | 1.69 µM (active) | 4.78 µM (active) | 3.79 µM (active) | 4.26 µM (active) | 4260 nM (active) | 2 µM (active) | 1.69 µM (active) |
